Experimental data published in PubChem BioAssay AID2075 (NMMLSC, 2009).
Active and inactive are the calls of the source. The rule behind the calls is not given here.

These compounds were tested against Apoptosis regulator Bcl-2 (Homo sapiens) (UniProt P10415) (assay: inhibitors of Bim-Bcl-2 binding, confirmation, biochemical, dose response, multiplexed HTS hits (AID 2075)). Conditions: bead-based flow cytometry, Bim peptide-Bcl-2 binding; series mostly up to 100 µM.
Chain of Apoptosis regulator Bcl-2 (Homo sapiens) (P10415 whole entry, looked up): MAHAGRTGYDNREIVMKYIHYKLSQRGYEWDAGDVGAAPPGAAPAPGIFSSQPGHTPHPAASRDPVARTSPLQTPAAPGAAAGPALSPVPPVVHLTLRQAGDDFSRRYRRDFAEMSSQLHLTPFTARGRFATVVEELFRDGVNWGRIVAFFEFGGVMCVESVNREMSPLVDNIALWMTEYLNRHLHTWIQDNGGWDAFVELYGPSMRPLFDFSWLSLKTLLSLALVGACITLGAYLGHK

outcome, inactive:
CCN(CC)c1ccc(NC(=O)c2ccccc2Br)cc1S(=O)(=O)Nc1ccccc1OC
COc1cc(CNc2ccc3[nH]c(=O)[nH]c3c2)cc(Br)c1OCC(=O)NC(C)(C)C
COc1ccc(N2C(=O)C(Cl)=C(Oc3cccc(OC)c3)C2=O)cc1
Cc1ccc(-c2cc(C(=O)Nc3nccs3)c3ccccc3n2)o1
O=c1c2c(n3nnnc3n1Cc1ccccc1)-c1ccccc1CC21CCCC1
COc1cc(N=C2SSNC2Cl)c(OC)cc1Cl (configuration not stated)
Cc1ccc(-c2cc(-c3ccc(C)o3)nc(N)c2C#N)cc1
O=C(Nc1nnc(COc2ccc(Cl)cc2)s1)c1ccco1
CCOc1ccccc1CNc1ccc(O)cc1
Cc1nnc(Sc2cc(NCCO)c([N+](=O)[O-])c3nonc23)s1
CC(=O)Nc1ccc(-n2cc(-c3ccccc3)[nH]c2=S)cc1
C=CS(=O)(=O)c1sc(Cl)c(N2CCOCC2)c1[N+](=O)[O-]
O=C1c2ccccc2C(=O)N1CN(C(=O)COc1ccc(Cl)cc1Cl)c1cccc(F)c1
CCN1C(=O)/C(=C\C=C2/C=CC=CN2CC)SC1=S
Oc1ccc(NCc2ccccc2OCc2ccccc2)cc1
CNC1CCC(Br)CC(C(=O)/C=C/c2cccc(OC)c2OC)C1=O (configuration not stated)
O=C1/C(=C\c2ccco2)NC(=S)N1c1ccccc1
CCN(CC)c1ccc(NC(=O)COc2ccccc2C)cc1S(=O)(=O)Nc1ccccc1OC
S=c1[nH]cc(-c2ccccc2)n1-c1ccccc1
COc1ccccc1-n1c(-c2ccccc2)c[nH]c1=S
CNC(CC(=O)c1ccc([N+](=O)[O-])cc1)C(Cl)(Cl)Cl (configuration not stated)
CCN(CC)c1ccc(NC(=O)c2ccccc2F)cc1S(=O)(=O)Nc1ccccc1OC
COc1ccc(N2C(=O)C(Cl)=C(NC3C(=O)N(c4ccccc4)N(C)C3C)C2=O)cc1 (configuration not stated)
O=C1C(Cl)=C(N2CCN(c3ccccc3[N+](=O)[O-])CC2)C(=O)c2ccccc21
Cc1cc(-c2cc(-c3ccc(Cl)cc3)nc(N)c2C#N)co1
O=C(/C=C/c1ccc(-c2ccccc2[N+](=O)[O-])o1)c1ccccc1
Cc1ccc(-c2cc(-c3ccc(F)cc3)c(C#N)c(N)n2)o1
